Results reported in PubChem BioAssay.
Potency and affinity values are given separately. Activity calls are given as the source filed them. The limit is not given here; nearly all actives have IC50 up to about 0.91 µM.

These compounds were tested against Calcium-dependent protein kinase 4 (Plasmodium falciparum (isolate 3D7)) (UniProt Q8IBS5) (assay: PfCDPK4 kinase inhibitors, biochemical, TCAMS library (AID 1159588)). Conditions: recombinant PfCDPK4, Kinase-Glo ATP depletion luminescence.
Chain of Calcium-dependent protein kinase 4 (Plasmodium falciparum (isolate 3D7)) (Q8IBS5 whole entry, looked up): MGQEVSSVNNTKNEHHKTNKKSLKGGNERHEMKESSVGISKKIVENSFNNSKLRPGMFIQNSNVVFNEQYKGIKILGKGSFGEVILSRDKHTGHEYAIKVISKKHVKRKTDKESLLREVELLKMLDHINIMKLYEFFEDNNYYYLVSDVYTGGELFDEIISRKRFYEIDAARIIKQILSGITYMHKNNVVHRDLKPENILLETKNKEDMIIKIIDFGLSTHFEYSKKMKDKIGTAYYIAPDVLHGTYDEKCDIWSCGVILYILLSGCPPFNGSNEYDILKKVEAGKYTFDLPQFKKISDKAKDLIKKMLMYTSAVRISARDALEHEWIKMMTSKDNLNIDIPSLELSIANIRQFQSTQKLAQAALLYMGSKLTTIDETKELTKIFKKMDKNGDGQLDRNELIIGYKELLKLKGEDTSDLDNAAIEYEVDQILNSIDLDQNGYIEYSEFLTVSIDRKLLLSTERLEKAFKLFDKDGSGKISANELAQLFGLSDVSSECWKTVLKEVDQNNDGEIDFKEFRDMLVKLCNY

outcome, inactive:
C=CCN1Cc2c(O)cccc2C(c2ccc(O)c(O)c2)C1 (centres undefined)
COc1cc(C(C)C)ccc1N1CCN(CCCCNC(=O)c2ccc(NC(=O)c3ccc(Cl)cc3)cc2)CC1
CCCNS(=O)(=O)c1ccc(NC(=O)C(C)Oc2ccc([N+](=O)[O-])cc2)cc1 (centres undefined)
CC(C)CN1CCCN(Cc2cccc(NC(=O)c3ccc(Cl)c(Cl)c3)c2)CC1
COc1ccccc1C(=O)N1CCN(Cc2cccs2)CC1
Cc1ccc(CNC(=O)[C@H](CC(C)C)Nc2cc(C)nc(NCc3ccccc3C)n2)cc1
CCC[C@]1(C)CSc2ccccc2[C@@H](c2ccccc2)N1
COc1ccc(-c2cccc(NC(=O)c3cccc(Cl)c3)c2)cc1CNC(C)C
CCn1c(Sc2ccc(C#N)c([N+](=O)[O-])c2)nnc1-c1cc(OC)cc(OC)c1
CC1(C)N=C(N)N=C(N)N1OCCSCCON1C(N)=NC(N)=NC1(C)C
Cc1ccc(S(=O)(=O)N2CCN(C(=O)c3cc(-c4ccccc4)n[nH]3)CC2)cc1
CN(C)CCNCc1ccc(-c2cccc(-c3nc4ccccc4[nH]3)c2)cc1
COc1cc(NC(=O)c2c(-c3c(F)cccc3Cl)noc2C)c(OC)cc1Cl
Cc1occc1C(=O)Nc1nc(-c2ccccn2)nc2ccsc12
COc1ccc(NCCCNc2ccnc3ccccc23)cc1
c1ccc(CN2CCN(c3cc(-c4cncc(-c5ccccc5)c4)nc(-c4ccccc4)n3)CC2)cc1
O=C(Nc1ccccc1)c1ccc(-c2cc3ccncc3cc2OC2CCNCC2)s1
Cc1nc2nc(N)nc(N)c2c(C)c1Cc1c(Cl)cccc1Cl
O=C(/C=C/c1ccc(Cl)c(Cl)c1)NCCCCCN1CCC(CCNC(=O)Cc2ccc(Cl)cc2)CC1
Cc1c(F)cc(C(=O)NC2CC2)cc1-c1ccc2c(cnn2S(=O)(=O)c2ccc(Cl)s2)c1
Cc1cccc2[nH]c(-c3ccc(-c4ccc(CN5CCC(C(N)=O)CC5)cc4)cc3)nc12
CC(Cc1ccc(NC(=O)c2ccc(CNCCCCc3ccccc3)cc2)cc1)NCCc1cccc(Cl)c1 (centres undefined)
NC1=NC(c2ccccc2)(c2ccccc2)C(=O)N1CCCCc1ccccn1
OCC(c1ccccc1)n1c(COc2ccc(Cl)cc2)nc2c(OCCCN3CCCCC3)cccc21 (centres undefined)
